Records with an inconclusive call do not appear. A number with no mark means an inactive call. Calls of active or inactive are those of the source. Calls come from the whole dose curve; as a rule, active = well fitted inhibition curve with a large enough effect; inconclusive = small, poorly fitted or top-dose-only effect; inactive = no such curve, though single readings can be large or run the other way.

A short description of the test: qHTS assay for measurement of the activity of small molecule inhibitors on Zika virus induced Caspase-3 activity in human iPSC derived neural progenitor cells (hNPCs) (AID 1224857). Note: nearly all actives have a fitted effect of over 65% in size. As to conditions: hNPCs ZIKV-induced caspase-3/7, Caspase-Glo luminescence, 6 h; series mostly up to 45.7 µM. The text has this:
National Center for Advancing Translational Sciences [NCATS]
Johns Hopkins University School of Medicine
Increase in the Caspase-3 activity indicates an activation of apoptosis cell death pathway caused by Zika virus infection in certain types of neuronal cells including human neural progenitor cells (hNPCs), astrocytes, and astrocytoma cell line (SNB-19). This cell-based caspase-3 activity assay measures the increased caspase-3 activity in the human iPSC derived neural progenitor cells (hNPCs) after a 6-hour Zika virus infection with a luminescence readout. A decrease in the luminescence signal in this assay by small molecule treatment indicates an inhibitory effect of that small molecule on the Zika virus induced caspase-3 activity that may correlate with its effect on reduction of Zika virus caused cell death.
The medium for hNPCs consists of DMEM/F12, N2 supplement (ThermoFisher, Cat.# 17502048), NEAA (ThermoFisher, Cat. # 11140050), 2 ug/ml heparin, 2 uM cyclopamine, and B27 (ThermoFisher, Cat. # 17504044). A Caspase-Glo 3/7 assay kit (catalog number G8092; Promega, Madison, WI) was used to detect caspase-3 activity induced by Zika virus infection in human cells. The reagent mixture was reconstituted as described in the protocol from the manufacturer. Polystyrene tissue culture treated and PDL coated white plates were obtained from Greiner Bio-One (Monroe, NC). Cells were seeded in 384- or 1536-well assay plates and cultured at 37 C with 5% CO2 for 16 to 20 hours. The typical cell seeding density in the 1536-well plate assay is 350 cells/well in 3 ul medium for hNPCs in tissue culture treated plates. Compounds were added to cells and incubated for one hour before addition of ZIKV solution to cells (2 FFU/cell). After incubation at 37 C with 5% CO2 for 6 hours, the reagent mixture of Caspase-Glo 3/7 assay kit was added to each well, followed by incubation at room temperature for 30 minutes. The luminescence intensity of the assay plates was measured using a ViewLux plate reader (PerkinElmer). Data were normalized by using the cell-containing wells without ZIKV as a negative control (0% induction of caspase 3/7 activity) and wells containing ZIKV infected cells (Caspase-3 activity induced) as a positive control (100% induction of caspase 3 activity). The percentage inhibitions of the increased Caspase-3 activity by small molecule inhibitors were then calculated.
A general note: qHTS replaces the single test concentration by a dilution series.
`O=c1cc[nH]c(=O)[nH]1`: the call was inactive. `C[C@]12CC[C@@H]3c4ccc(O)cc4CC[C@H]3[C@@H]1CC[C@@H]2OC(=O)CCC1CCCC1`: the molecule was called inactive. Turning to `O=C(Oc1ccccc1C(=O)O)c1ccccc1O`, the outcome was inactive. `O=C(O)[C@@H]1CSCN1`: the call was inactive.

Take `CC1(C)S[C@@H]2[C@H](NC(=O)Cc3ccccc3)C(=O)N2[C@H]1C(=O)O` (tested in a mixture with another compound): the molecule was classed as inactive.

On to `CN(C)CCCN1c2ccccc2CCc2ccccc21`, for which the result was inactive. `C[C@H](N)[C@H](O)c1cccc(O)c1`: the call was inactive. Take `CC[N+](CC)(CC)CCOc1ccc(/C=C/c2ccccc2)cc1`: the call was inactive. With `Cc1cc2c(cc1S(N)(=O)=O)S(=O)(=O)CCC2`, the outcome was inactive.

In the case of `CC(C)(C)C(=O)NCCCC(=O)O`, the outcome was inactive. With `NCCNCCNCCNCCN`, the activity change, negative = inhibition was -1.07% [at 9.06 µM]. As to `CCN(CC)CCNC(=O)c1c(C)[nH]c(/C=C2\C(=O)Nc3ccc(F)cc32)c1C`, the call was inactive.

Turning to `Oc1ccc(C(O)CNCCCCCCNCC(O)c2ccc(O)c(O)c2)cc1O` (stereo not given), the outcome was inactive.

As for `CC(=O)OCC(=O)[C@@]1(O)CC[C@H]2[C@@H]3CCC4=CC(=O)CC[C@]4(C)[C@H]3C(=O)C[C@@]21C`, the outcome was inactive. Same read-out and setting: next, `CC(C)(C)NCC(O)COc1ccc(NC(=O)NC2CCCCC2)cc1` (stereo not given): “inactive”.

With `CN(C)CCC=C1c2ccccc2CCc2ccccc21`, the molecule was classed as inactive. On the same count and under the same terms, next, `CCCOC(=O)c1ccccc1`: “inactive”; `OC[C@H]1O[C@@H](O[C@@H]2[C@@H](CO)O[C@](O)(CO)[C@H]2O)[C@H](O)[C@@H](O)[C@H]1O`: “inactive”; `O=C(O)c1ccccc1O`: “inactive”. As to `CC(O)COc1ccccc1` (stereo not given), the call was inactive. Take `Oc1cccc(O)c1`: the molecule was classed as inactive. For `Cc1c(O)cccc1C(=O)N[C@@H](CSc1ccccc1)[C@H](O)CN1C[C@H]2CCCC[C@H]2C[C@H]1C(=O)NC(C)(C)C`, the outcome was inactive. As to `C[C@@H]1CCN(C(=O)[C@H](CCCN=C(N)N)NS(=O)(=O)c2cccc3c2NC[C@H](C)C3)[C@@H](C(=O)O)C1`, the outcome was inactive. `Nc1ccc(S(=O)(=O)Nc2ccccc2)cc1`: the call was inactive. Consider `COc1cc2[nH]c(=O)[nH]c(=O)c2cc1OC`, for which the molecule was classed as inactive. For the molecule `CCCCC/C(C=O)=C\c1ccccc1`, the molecule was classed as inactive. The same measure, in the same setting: next, `O=C1O[C@H]([C@@H](O)CO)C(O)=C1O`: “inactive”; `O=S(=O)(O)NC1CCCCC1`: “inactive”.

In the case of `C[C@](N)(Cc1ccc(O)cc1)C(=O)O`, the outcome was inactive. For `Cn1cc[nH]c1=S`, the outcome was inactive. The same measure, in the same setting: in the case of `O=S(=O)(O)c1cc(I)c(O)c2ncccc12` it was “inactive”; in that of `NC(=O)N/N=C/c1ccc([N+](=O)[O-])o1`, “inactive”.

In the case of `NS(=O)(=O)c1cc2c(cc1Cl)NC(CSCc1ccccc1)=NS2(=O)=O`, the call was inactive. On to `CCOC(=O)c1ccc(O)cc1`, for which the molecule was called inactive. With `CN1CCCCC1CCN1c2ccccc2Sc2ccc(S(C)=O)cc21` (stereo not given), the outcome was inactive.

`CN1CCOC(c2ccccc2)c2ccccc2C1` (stereo not given): the molecule was called inactive. `CC1(C)CO[C@@H](CC(=O)O)CN1`: the call was inactive.

On to `CC1=C(CC(=O)O)c2cc(F)ccc2/C1=C\c1ccc(S(C)=O)cc1` (stereo not given), for which the result was inactive. Consider `OCCN1CCN(CCCN2c3ccccc3Sc3ccc(Cl)cc32)CC1`, for which the molecule was classed as inactive. Regarding `COC(=O)[C@H]1[C@H]2C[C@@H]3c4[nH]c5cc(OC)ccc5c4CCN3C[C@H]2C[C@@H](OC(=O)COc2ccc(OC)cc2)[C@@H]1OC`, the molecule was classed as inactive.

These data come from PubChem BioAssay (NCATS).
